GPR151 ag = activators of human GPR151, primary screen, cell-based, PathHunter beta-arrestin, luminescence; PathHunter beta-arrestin GPR151 cells; activation, % at 11.2 µM; G-protein coupled receptor 151 (Homo sapiens), Q8TDV0; AID 1508602, 2020; actives 1% (n = 650,000); in the data active = activation above about 4.9%
Target sequence (Q8TDV0 whole entry, looked up): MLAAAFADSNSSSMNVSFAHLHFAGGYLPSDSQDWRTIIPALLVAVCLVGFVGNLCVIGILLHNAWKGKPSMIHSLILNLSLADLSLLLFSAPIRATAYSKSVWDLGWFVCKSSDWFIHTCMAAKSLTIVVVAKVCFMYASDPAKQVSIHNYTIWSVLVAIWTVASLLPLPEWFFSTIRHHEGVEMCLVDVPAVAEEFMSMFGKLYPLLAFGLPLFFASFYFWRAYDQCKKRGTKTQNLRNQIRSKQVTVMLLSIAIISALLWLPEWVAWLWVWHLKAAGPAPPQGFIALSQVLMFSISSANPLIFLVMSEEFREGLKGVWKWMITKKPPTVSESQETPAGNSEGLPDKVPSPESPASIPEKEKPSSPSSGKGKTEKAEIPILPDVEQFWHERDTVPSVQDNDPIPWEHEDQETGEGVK
FBW7 act = FBW7 E3 ligase activators, primary screen, biochemical, AlphaScreen, human; AlphaScreen FBW7–phospho-cyclin E peptide binding, activator screen; normalized activity (activation), % at 26.1 µM; F-box/WD repeat-containing protein 7 (Homo sapiens), Q969H0; AID 1259310, 2017; actives 0.13% (n = 650,000); in the data active = normalized activity above about 1.9%;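 note: purified mutant Fbw7 with reduced substrate affinity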
MITF primary = MITF inhibitors, primary screen, biochemical, AlphaScreen, human. inhibition, % at 2.6 µM. AID 1259374, 2018. AlphaScreen MITF homodimerization, bead proximity signal. actives 0.91% (n = 650,000). Microphthalmia-associated transcription factor (Homo sapiens), O75030; in the data active = inhibition above about 50%
TEAD-YAP block = TEAD-YAP interaction inhibition, primary screen, TEAD-YAP interaction inhibitor project, luminescence, HEK-TIYL cells | inhibition, % at 9.12 µM | TEAD-Gal4/YAP UAS-luciferase luminescence | actives 1.4% (n = 640,000) | AID 1259422, 2018; in the data active = inhibition above about 32%
Hits are given with their value; - = inactive. Rows were chosen to be rich in hits. Some 3.5% of all compounds tested hit in one or more screens of this group.

SMILES	GPR151 ag	FBW7 act	MITF primary	TEAD-YAP block
NS(=O)(=O)c1ccc(CCNCc2c(F)cccc2Cl)cc1	-	-	-	-
O=C(CNC(=O)c1ccccc1O)N=Nc1c(O)[nH]c2ccccc12	-	-	-	-
COCCn1c(SCC(=O)N2CCCc3ccccc32)nnc1-c1ccc(OC)cc1	-	-	-	-
COc1ccc(-c2nc(NC3CC3)c3ncn(-c4ccsc4)c3n2)cc1	-	-	-	50
CCC(=O)NC(c1ccc2c(c1)OCO2)c1cc([N+](=O)[O-])c2cccnc2c1O (configuration not stated)	-	-	62.9	-
O=C(NCc1ccco1)c1cccn2c(=O)c3cc4ccccc4cc3nc12	-	-	-	-
Cc1ccc(CN2C(=O)C(=O)c3cc([N+](=O)[O-])ccc32)cc1	-	-	-	66
Cc1csc(N/N=C\c2ccccn2)n1	-	-	-	79
CCc1c(C)nc2ncnn2c1NCCc1ccc(OC)cc1	-	-	-	66
CCc1cc2c(NCC(=O)O)nc(C)nc2s1	-	-	-	-
C=C(C)CC(Nc1ccccc1)c1ccco1 (configuration not stated)	-	-	-	-
COc1ccc(CCNc2nc(Cl)ncc2C)cc1	-	-	-	42
Cc1[nH]c(=O)[nH]c(=O)c1S(=O)(=O)NCCc1ccccc1	-	-	-	-
O=C1CCCC2=C1C(c1cc([N+](=O)[O-])ccc1O)C1C(=O)c3ccccc3C1=N2 (configuration not stated)	-	-	-	-
Cc1ncn(-c2ccc(Nc3ncc4cccc(N5CCOCC5)c4n3)cc2)n1	-	-	-	48
Cc1cc(C)c2oc(-c3ccc(C)c(NC(=O)c4ccc(Cl)cc4)c3)nc2c1	-	-	-	-
Cc1nc(C(=O)NCC2CC(Cc3cccc(F)c3)=NO2)cs1 (configuration not stated)	-	-	-	-
COc1ccc(NC(=O)c2cc3c(CO)cnc(C)c3oc2=Nc2ccc(Oc3ccccc3)cc2)cc1	-	-	-	-
O=C(NCCCO)c1nnc(Cc2ccc(F)cc2Cl)o1	-	-	-	-
Cc1sc(NC(=O)c2ccncc2)nc1-c1ccc2c(c1)CCN2C(=O)C1CC1	-	-	-	38
COc1ccccc1CNc1ccccc1F	-	2.2	-	-
Cn1c(=O)[nH]c(=O)c2c1nc(N/N=C/c1ccccc1)n2Cc1ccccc1	-	-	-	-
CC1=NOC(=O)/C1=C/c1ccccc1O	-	-	54.9	-
CCN(Cn1ncn(C)c1=S)C1CCCCC1	-	-	-	-
COc1cc(C(=O)c2cc(Br)ccc2N)cc(OC)c1OC	-	-	-	51
SMILES	GPR151 ag	FBW7 act	MITF primary	TEAD-YAP block
Cc1ccc(-n2ncc3c(NC(C)(C)C)ncnc32)cc1	-	-	-	48.6
COc1ccc(Nc2nc(-c3sc(C)nc3C)cs2)cc1	-	-	-	42
COC(=O)C1(C)NC(c2ccc(O)c(OC)c2)C2C(=O)N(C)C(=O)C21 (configuration not stated)	-	-	-	-
Cc1ccc2c(c1)C(=O)C(=O)N2CCCl	-	-	-	60
CC1Cc2cc(S(=O)(=O)N(C)CC(=O)Nc3cccnc3)ccc2N1C(=O)C1CC1 (configuration not stated)	-	-	-	39
O=c1oc2ccccc2cc1-c1cn2c(n1)sc1ccccc12	-	-	-	80
COc1cc(Nc2nccn3c(-c4cccc5ccccc45)cnc23)cc(OC)c1OC	-	-	-	-
O=C1c2ccc(-c3nc4ccccc4s3)cc2C(=O)N1Cc1cccnc1	-	-	-	-
Cc1cc(NC(=O)COc2cccc(C(F)(F)F)c2)no1	-	-	-	-
c1ccc(Oc2cccc(CN3CCSCC3)c2)cc1	-	-	-	-
CC(=O)NC1=NN(C(C)=O)C(C)(c2ccc(OC(C)=O)cc2)S1 (configuration not stated)	-	-	-	66
COc1ccc(-c2nc(NCCO)c3ncn(-c4ccsc4)c3n2)cc1	-	-	-	61
C/C(=N/NC(=O)c1ccc([N+](=O)[O-])cc1)c1ccc(O)cc1O	-	-	-	84
O=C(C1CCN(c2ccc(N3CCOCC3)nn2)CC1)N1CCc2ccccc2C1	-	-	-	-
CC(C)n1cnc2c(NCc3nc4ccccc4[nH]3)nc(Nc3ccc(N4CCOCC4)cc3)nc21	-	-	-	57
O=C(O)c1cc(-n2ncc3ccccc3c2=O)ccc1Cl	-	-	-	-
O=[N+]([O-])c1cc(-c2cnc3ccccc3n2)ccc1N1CCCCCC1	-	-	-	71
CC(C)C(=O)Nc1cccc(C(=O)Nc2nnc(CCc3ccccc3)s2)c1	-	-	-	47
COc1ccccc1C(NC(C)=O)c1ccc2cccnc2c1O (configuration not stated)	-	-	57	33
CC(=O)NCCC(=O)Nc1ccc2nc(C)sc2c1	-	-	-	-
O=C(Nc1ccc(Cl)cc1)C1C2C=CC3(O2)C1C(=O)N(Cc1ccccc1)C3C(=O)NC1CCCCC1 (configuration not stated)	-	-	-	-
CC1Cc2ccccc2N1c1ncnc(N)c1[N+](=O)[O-] (configuration not stated)	-	-	-	81
COc1cc(C2C(C#N)=C(N)N(c3ccc(Br)cc3)C3=C2C(=O)CC(C)(C)C3)cc(OC)c1OC (configuration not stated)	-	-	-	41.1
CCOC(=O)Nc1ccc2c(c1)N(C(=O)OCC)c1ccccc1CC2	-	-	-	48.2
Cn1nc(-c2ccc([N+](=O)[O-])cc2)nc2c(=O)n(C)c(=O)nc1-2	-	-	-	55
SMILES	GPR151 ag	FBW7 act	MITF primary	TEAD-YAP block
COc1cc2c(cc1OC)C(COc1ccc(F)cc1)N(C(=O)C1CC1)CC2 (configuration not stated)	-	-	-	-
Cc1nc(/N=C(\N)NC(=O)c2ccc([N+](=O)[O-])cc2)nc2ccccc12	-	-	-	-
Cc1cc(Br)ccc1N1C(=O)/C(=C/c2ccc(Cl)cc2)C=C1c1ccccc1	-	1.9	-	-
COc1ccccc1-c1nnc(Nc2nc3c(OC)cccc3s2)o1	-	-	-	53
Cc1cc(-c2cncc(-c3ccc(N4CCN(C)CC4)nc3)n2)cc(C)c1O	-	-	-	-
CCOc1cc(C=O)ccc1OCC(=O)Nc1ccc(N2CCOCC2)cc1	-	-	-	-
CC(=O)N1N=C(c2ccc(F)cc2)CC1c1cccc([N+](=O)[O-])c1 (configuration not stated)	-	-	-	-
NC(=O)CSc1nc2sc3c(c2c(=O)n1-c1cccc2ccccc12)CCCC3	-	-	-	37.6
CCOc1ccc(-c2nnc(SCC(N)=O)n2-c2ccccc2)cc1	-	-	-	-
c1ccc(-n2cnc3c(NCCN4CCOCC4)nc(-c4ccc(N5CCOCC5)nc4)nc32)cc1	-	-	-	58.8
CC(C)Oc1ccc(NC(=O)c2cccc(Cl)c2)cc1	-	-	-	-
COc1ccc(NC(=O)Cn2c(=O)c(CNc3ccccc3)cc3cc4c(cc32)OCCO4)cc1	-	-	-	-
COc1ccc(/C=C/c2ccc(N)cc2)cc1	-	-	-	41.4

High-throughput results (PubChem)
